This is a sample that favours compounds with a hit; in the whole collection about 7.3% have one here.
AmpC detergent: inhibitors of E. coli AmpC beta-lactamase with detergent. AmpC hydrolysis of nitrocefin, absorbance 480 nm, 0.01% Triton. 370,000 tested, 0.041% active. Potency, µM (highest dose often 114 µM), most hits filed as inhibitors. AID 485294; also: nearly all actives have a fitted effect of over 25% in size
Target sequence (P00811 whole entry, looked up): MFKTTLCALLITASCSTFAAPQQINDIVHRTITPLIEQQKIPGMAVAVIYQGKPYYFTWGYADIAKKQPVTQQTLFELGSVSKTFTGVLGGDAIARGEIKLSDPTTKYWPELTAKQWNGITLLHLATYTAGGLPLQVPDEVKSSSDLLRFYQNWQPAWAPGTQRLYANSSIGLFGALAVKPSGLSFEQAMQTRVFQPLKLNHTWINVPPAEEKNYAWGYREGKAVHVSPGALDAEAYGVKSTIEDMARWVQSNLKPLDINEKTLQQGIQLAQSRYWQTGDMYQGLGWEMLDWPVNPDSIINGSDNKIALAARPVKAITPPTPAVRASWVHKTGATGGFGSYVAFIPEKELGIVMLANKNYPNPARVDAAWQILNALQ
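20 mM phosphate pH 7.0 + 0.01% (detergent screen) or 0.0001% Triton X-100; 5.3 nM AmpC reagent; cpd preinc 15 min RT; nitrocefin (800 uM stock) to start; A480 q20 s × 4 min; Activity was normalised to no-enzyme and no-compound control wells.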
HCV inhibitor: HCV inhibition. 340,000 tested, 3.4% active. Potency, µM (titrated, usually from 41.8 µM), actives largely listed as inhibitors. Huh7.5.1 HCVcc-Cre infection, luciferase reporter, 44 h
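Whole-lifecycle infectious HCVcc-Cre system; cells 1,000/well, compound then virus (~0.5 moi) added 4 h after plating, 44 h culture. Luciferase read 15 sec following 15 min substrate incubation, room temp.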
HCMV inh: blocks human cytomegalovirus replication; activity change, negative = inhibition, % at 57.5 µM; AID 1259415; 410,000 tested, 4.5% active; HFF cells, HCMV-luciferase reporter, 72 h; active compounds read low; in the data active = activity change below about -60%; inconclusive = no clear call, values can overlap the other calls; inactive = above about -39%
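Steps: HFFs plated, 16 h 37C; compounds added; HCMV-luciferase added to MOI 1 PFU/cell; 72 h 37C; OneGlo reagent, 5 min room temperature; luminescence read, normalized to controls.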
FMDV inh: antivirals against foot and mouth disease virus. 410,000 tested, 1.2% active. AID 1159524. Potency, µM (highest dose often 57.9 µM), usual class: inhibitors. FMDV antiviral cell-based qHTS; calls by dose curve; tested in HEK293T cells; also: read-out not given here; nearly all actives have a fitted effect of over 45% in size
AmpC inh no detg: inhibitors of E. coli AmpC beta-lactamase without detergent; Potency, µM (series often up to 57.1 µM), usual class: inhibitors; 330,000 tested, 0.52% active; AmpC nitrocefin hydrolysis, absorbance 480 nm, 0.0001% Triton; also: nearly all actives have a fitted effect of over 20% in size
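20 mM phosphate pH 7.0 + 0.01% (detergent screen) or 0.0001% Triton X-100; 5.3 nM AmpC reagent; cpd preinc 15 min RT; nitrocefin (800 uM stock) to start; A480 q20 s × 4 min; Activity was normalised to no-enzyme and no-compound control wells.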
Of the large screens only hits and unclear results are named; the others gave an inactive call; ! = not active in a repeat. Unless noted, calls follow the shape of the dose curve; as a rule, active = well fitted curve in the direction sought with a large enough effect; inconclusive = small, poorly fitted or top-dose-only effect, or another doubt; inactive = no such curve, though single readings can be large; an effect the other way counts as inactive or inconclusive.

Cc1ccc2c(c1)CCCN2C(=O)c1cc(C)on1	none
OC[C@@H]1CN(Cc2ccc(-c3ccccc3)cc2)C[C@H](n2cnc3c(Nc4ccccc4)ncnc32)O1	HCMV inh -65, FMDV inh 32µM (no result: AmpC detergent, HCV inhibitor, AmpC inh no detg)
CC(=O)Nc1sc(C)c(C)c1C(=O)OCC(=O)NC(C)c1ccccc1 (stereo unspecified)	HCV inhibitor inconclusive
NC(=O)C1(N2CCCCC2)CCN(c2ccc3nnc(-c4ccccc4)n3n2)CC1	none
C=CCCC1CN(Cc2ccc(OC)cc2)S(=O)(=O)c2c(Oc3ccc(OC)cc3)cccc2O1 (stereo unspecified)	none (no result: AmpC detergent, HCV inhibitor, FMDV inh, AmpC inh no detg)
COc1ccc(OC)c(-c2nnc3n2N=C(c2ccc(OC)c(OCC4CC4)c2)CS3)c1	FMDV inh 32µM (no result: AmpC detergent, HCV inhibitor, HCMV inh)
Cc1cccc(C)c1OCC(O)CNC(C)c1ccccc1 (stereo unspecified)	HCV inhibitor 13µM
Cc1cc(Cn2nc(-c3ccccc3C)cc2C(=O)O)on1	HCV inhibitor inconclusive
C[C@@H]1C[C@@H]2OC(=O)[C@]3(C)[C@H]2[C@@H](OC3(C)O)[C@]2(C)C(=O)C=C[C@H]12 (stereo partly specified)	none
Cc1c(-c2ccccc2)n[nH]c1C(=O)NN	none
COc1ccccc1CNC(=O)CSc1cc(C)[nH]c(=O)n1	none (no result: HCV inhibitor, AmpC inh no detg)
Cc1oc(-c2ccccc2NC(=O)c2ccccc2)nc1CNC(=O)C1CC(=O)OC12CCCCC2 (stereo unspecified)	none (no result: AmpC detergent, HCV inhibitor, HCMV inh, AmpC inh no detg)
COc1ccc2[nH]c(C)c(CCN(Cc3cccs3)C(=S)Nc3cccc(F)c3)c2c1	HCV inhibitor inconclusive, AmpC inh no detg 45µM (no result: HCMV inh)
O=C(Nc1nc(-c2ccccc2)cs1)c1cccnc1	HCV inhibitor inconclusive
CCc1nc2ccccc2nc1N1CCN(S(=O)(=O)c2ccccc2)CC1	HCMV inh -68, FMDV inh inconclusive
CC(=O)Nc1ccc(-c2csc(Nc3cccc(C)n3)n2)cc1	HCV inhibitor 12.6µM
CCOc1ccccc1OCCNC(C)Cc1ccc(OC)c(S(N)(=O)=O)c1 (stereo unspecified)	none (no result: AmpC detergent, HCV inhibitor, FMDV inh, AmpC inh no detg)
CCOc1ccc(CCN2C(=S)N([C@@H](CC(C)C)CN3CCCC3CN3C(=S)NC[C@@H]3Cc3ccc(O)cc3)C[C@@H]2Cc2ccc(O)cc2)cc1 (stereo partly specified)	HCV inhibitor 11µM, HCMV inh -84, FMDV inh inconclusive (no result: AmpC detergent, AmpC inh no detg)
O=C(Nc1ccccc1-c1nnc(SCc2ccc(Cl)cc2)o1)c1ccccc1	AmpC inh no detg inconclusive
O=S(=O)(NC1CCCC1)c1ccccc1Br	HCMV inh -97
CC(C)c1ccc(N=Nc2c(O)[nH]c(=O)[nH]c2=O)cc1	none
O=C(Nc1cccc(-c2csc(Nc3ccc(Cl)cc3)n2)c1)c1ccccc1	HCV inhibitor inconclusive
Cc1c(C(=O)c2ccc3ccccc3c2)c2cccc3c2n1[C@H](CN1CCOCC1)CO3	none (no result: AmpC detergent, HCV inhibitor, HCMV inh, AmpC inh no detg)
NC(=S)Nc1ccccc1Br	none
COc1cc(C(=O)NCc2ccccc2)ccc1OC(F)F	none
CCOc1ccc2nc(N3CCCC(C(=O)NCCCN4CCOCC4)C3)sc2c1 (stereo unspecified)	AmpC detergent inconclusive, AmpC inh no detg 3.2µM
CC(=O)N1CCC(C(=O)Nc2cc(C)cc(C)c2)CC1	none
Cc1ccc(F)cc1NC(=O)CN1CCN(Cc2ccccc2)CC1	none
O=C(Cn1c(=O)nc(-c2ccccc2)c2cc(Cl)ccc21)NCc1ccccc1	HCMV inh inconclusive, FMDV inh 14µM (no result: HCV inhibitor, AmpC inh no detg)
Cc1ccc(NC(=O)/C=C/c2ccc([N+](=O)[O-])s2)cc1	AmpC detergent inconclusive, HCV inhibitor inconclusive, HCMV inh -96
COc1ccc2c(=O)cc(-c3ccncc3)oc2c1OC	HCV inhibitor 11µM (no result: AmpC detergent, AmpC inh no detg)
COc1cccc(-c2cc(C(F)(F)F)n3nc(C(=O)N4CCCCC4c4cccnc4)cc3n2)c1 (stereo unspecified)	HCV inhibitor 5.6µM, HCMV inh -68, FMDV inh inconclusive
CC(OC(=O)c1cn(-c2ccccc2)nc1-c1cccnc1)C(N)=O (stereo unspecified)	none
COc1ccc(C(O)(CCC(C)C)C(CN2CCOCC2)c2ccc(Cl)cc2)cc1 (stereo unspecified)	AmpC detergent inconclusive, HCV inhibitor inconclusive, HCMV inh inconclusive
COc1ccc(-c2nnc(SCC(=O)NCc3ccccc3)nc2-c2ccc(OC)c(OC)c2)cc1OC	HCMV inh -78 (no result: HCV inhibitor, AmpC inh no detg)
Cc1ccc(-c2cc(C(=O)Nc3c(C)n(C)n(-c4ccccc4)c3=O)c3ccccc3n2)cc1	HCMV inh -63, FMDV inh inconclusive (no result: AmpC detergent)
CC(C)(CCO)Nc1ncnc2onc(-c3ccc(F)cc3)c12	HCMV inh -64
COc1ccc(C)cc1-n1nnnc1SCc1csc(C)n1	none
c1cc(-c2cnc3cccnn23)c2cccnc2c1	HCMV inh -69 (no result: AmpC detergent, HCV inhibitor, AmpC inh no detg)
C=CCn1c(SCC(=O)N2CCCCCC2)nc2ccccc2c1=O	HCMV inh inconclusive
CC(C)(C)OC(=O)NCCCCCNC(=O)c1nc[nH]c1C(=O)NCc1ccc(CNC(=O)OC(C)(C)C)cc1	HCV inhibitor 8.9µM, HCMV inh -95, FMDV inh 16µM (no result: AmpC detergent)
NC(=S)Nc1cccc2cc3ccccc3cc12	HCV inhibitor inconclusive, HCMV inh -105
Cc1ccc(SSc2cc(C)ccc2N)c(N)c1	AmpC detergent inconclusive, HCV inhibitor inconclusive, HCMV inh -81
O=C(CS(=O)(=O)c1cccc2nsnc12)NCc1ccccc1	none (no result: HCV inhibitor, AmpC inh no detg)
COc1cccc2c(=O)cc(C)n(CC(=O)Nc3cccc(C)c3)c12	HCV inhibitor 8.9µM, HCMV inh inconclusive, FMDV inh inconclusive
CCc1nn(Cc2ccc(Cl)cc2)c(=O)c2cc3cc(C)ccc3n12	none (no result: HCV inhibitor, AmpC inh no detg)
COc1cccc(NC(=O)Cn2c(=O)n(Cc3ccc4c(c3)OCO4)c(=O)c3oc4ccccc4c32)c1	none (no result: HCV inhibitor, AmpC inh no detg)
Cc1cccc(OCC(=O)N(Cc2ccc(C(C)(C)C)cc2)Cc2ccco2)c1	HCMV inh -82 (no result: HCV inhibitor, AmpC inh no detg)
O=C(CNC(=O)/C(=C/c1ccccc1)NC(=O)c1ccc(Br)cc1)OCc1ccccc1	AmpC inh no detg 3.5µM
CCOC(=O)c1c(Nc2ccc(Cl)cc2)sc(/C=C2\C=Nc3ccccc32)c1O	HCV inhibitor inconclusive, HCMV inh -73!
O=C(CN1C(=O)C2CC=CCC2C1=O)Nc1nc(-c2ccc(F)c(F)c2)cs1 (stereo unspecified)	HCV inhibitor 10µM, FMDV inh inconclusive (no result: AmpC detergent)
Cc1ccc(NC2=Nc3ccccc3N3C2=Nc2c(c(C)nn2-c2ccccc2)C3c2ccc(O)c(O)c2)cc1 (stereo unspecified)	HCMV inh -64
Cc1ccc(O)c(-c2n[nH]c3c2C(c2ccccc2F)N(Cc2ccco2)C3=O)c1 (stereo unspecified)	HCMV inh inconclusive, FMDV inh inconclusive (no result: HCV inhibitor, AmpC inh no detg)
O=C(Nc1ccccc1)OCc1cnc(Cl)s1	none
O=C(C1CCCN(S(=O)(=O)Cc2ccccc2)C1)N1CCC(Cc2ccccc2)CC1 (stereo unspecified)	HCV inhibitor inconclusive, FMDV inh 40µM
